Data on 69 molecules can be found in the supplement of paper PMC4723716.

± gives the uncertainty stated by the source. The full ranking holds about 9,900 compounds; the median of “viability index relative to DMSO control” is about 1, and the lowest 2% start at about 0.85. This excerpt belongs to a sample that is enriched for the lowest values.

In the test the test system is Plasmodium falciparum NF54 stage V gametocytes. Put plainly: viability index relative to DMSO control (fraction); higher = less gametocyte killing. To be noted: 2.5 µM, incubation time: 72 h. In short, it runs like this:
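Compound at 2.5 µM was incubated for 72 hr at 37°C under low oxygen with P. falciparum NF54 stage V gametocytes (0.75% gametocytemia, 1.25% hematocrit, 10 µl, serum-free screening medium) in 1,536-well plates. Staining used 3 µl of 2.5 µM MitoTracker Red CMXRos plus 0.13% saponin for one to two hours, and red particles of 20–70 µm2 were counted in one imaged field per well. Each viability index is that count relative to the plate mean of solvent-only wells.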

The mark [1] stands for this setting: library set: Broad Institute DOS.
[2] abbreviates: library set: Broad Institute Blood Stage.

Take `COc1ccccc1C#Cc1ccc([C@H]2[C@H](C#N)N(C(=O)C3CCC3)[C@H]2CO)cc1`: the viability index under setting [1] came out at 1.02 ± 0.025.
For `CCS(=O)(=O)Nc1ccc2c(c1)C(=O)N(C)[C@@H]1CC[C@H](CC(=O)NC3CCCCC3)O[C@@H]1CO2`, the viability index under setting [1] is 0.905 ± 0.12.
Regarding `COc1ccc2c3c([C@@H](CO)N(C[C@]33CCN(CC3)C(=O)c3ccc4OCOc4c3)C(=O)Nc3ccc(F)cc3)n(C)c2c1`, the viability index under setting [1] came out at 0.967 ± 0.057.
The same measure, in the same setting: under `C[C@@H]1CN([C@@H](C)CO)C(=O)c2cc(NC(=O)Nc3cccc4ccccc34)ccc2O[C@@H](C)CCCCO[C@@H]1CN(C)S(=O)(=O)c1cn(C)cn1` stands 0.949 ± 0.081.
The same measure, in the same setting: the same measure for `COc1ccc(S(=O)(=O)N(C)C[C@H]2OCCCC[C@H](C)Oc3ccc(NC(=O)Cc4ccccc4)cc3C(=O)N([C@H](C)CO)C[C@H]2C)cc1`: 0.9061 ± 0.001; for `COc1ccccc1C#Cc1ccc([C@@H]2[C@@H](C#N)N(C(=O)C3CCC3)[C@@H]2CO)cc1`: 1.15 ± 0.082.
With `COc1cccc(C#Cc2ccc([C@H]3[C@@H](CO)N4C(=O)CN(C(=O)Cc5ccccc5)C[C@H]34)cc2)c1`, under setting [2], the viability index was 0.778 ± 0.047.
With `CCCC#Cc1cnc2c(c1)C(=O)N([C@@H](C)CO)C[C@@H](C)[C@@H](CN(C)C(=O)Nc1cc(F)ccc1F)O2`, under setting [1], the viability index was 1.02 ± 0.012.
On the same count and under the same terms, the same measure for `O=S(=O)(c1ccccc1)N1CCCCN2[C@H](C1)[C@H](c1ccc(C#CC3CCCC3)cc1)[C@@H]2CO`: 1.03 ± 0.031.
On the same count and under the same terms, the same measure for `O=C(C[C@H]1CC[C@H]2NC[C@@H](O)COC[C@@H]2O1)N1CCc2ccccc2C1`: 1.03 ± 0.049.
Turning to `O=C(Cc1ccccc1)N1CC(=O)N2[C@H](CO)[C@H](c3ccc(C#CCc4ccccc4)cc3)[C@H]2C1`, under setting [2], the viability index stood at 0.699 ± 0.1.
`O=C(C[C@@H]1C[C@H]2c3cc(NS(=O)(=O)c4ccccc4)ccc3O[C@H]2[C@@H](CO)O1)N1CCOCC1`: under setting [1], the viability index turned out to be 1.05 ± 0.026.
Under setting [2], `COc1ccccc1NC(=O)Nc1ccc2c(c1)OC[C@@H](C)N(Cc1ccccc1Cl)C[C@@H](C)[C@H](OC)CN(C)C2=O` yielded a viability index of 0.821 ± 0.053.
For `O=C(N[C@@H]1C=C[C@@H](CC(=O)N2CCN(c3ccccc3)CC2)O[C@@H]1CO)c1ccccc1`, under setting [1], the viability index was found to be 1.11 ± 0.12.
The same measure, in the same setting: the same measure for `O=C(C1CCOCC1)N1CC(=O)N2[C@@H](CO)[C@H](c3ccc(C#CCc4ccccc4)cc3)[C@@H]2C1`: 1.084 ± 0.0042.
The same measure, in the same setting: under `CN(C)C(=O)c1cccc(-c2ccc3c(c2)[C@@H]2[C@@H](CCN2C(=O)c2cnccn2)[C@@H](CO)N3)c1` stands 1.12 ± 0.032; under `COc1ccccc1CN1CC[C@@H]2[C@H]1c1cc(-c3cccc(C(=O)N(C)C)c3)ccc1N[C@@H]2CO`, 1.09 ± 0.028.
Under setting [1], `COc1ccc2c3c([C@H](CO)N(C[C@]33CN(C3)C(=O)c3cccc(F)c3)C(=O)c3cccc(F)c3)n(C)c2c1` gave a viability index of 1.04 ± 0.047.
On the same count and under the same terms, under `CCCN(C)C[C@@H]1OCCCC[C@H](C)Oc2ccc(NC(=O)CCCN(C)C)cc2C(=O)N([C@@H](C)CO)C[C@@H]1C` stands 1.1 ± 0.14.
Molecule `Cc1noc(C)c1S(=O)(=O)N(C)C[C@@H]1OCCCC[C@@H](C)Oc2ccc(N(C)C)cc2C(=O)N([C@@H](C)CO)C[C@@H]1C` returned a viability index under setting [1] of 1.08 ± 0.068.
Still for that read-out and setting: the same measure for `C[C@@H]1CN([C@H](C)CO)S(=O)(=O)c2ccc(C#Cc3cccc(F)c3)cc2O[C@H]1CN(C)S(=O)(=O)c1cn(C)cn1`: 0.803 ± 0.052.
With `COc1cccc(S(=O)(=O)N2CCCCN3[C@H](CO)[C@@H](c4ccc(C#CCC(C)C)cc4)[C@@H]3C2)c1`, the viability index under setting [1] worked out at 0.941 ± 0.042.
On the same count and under the same terms, under `CO[C@H](CN(C)Cc1ccc2c(c1)OCO2)[C@H](C)CN(C(=O)c1ccccc1)[C@@H](C)CO` stands 1.067 ± 0.0074; under `COc1ccccc1-c1ccc2c(c1)[C@H]1[C@H](CCN1C(=O)C1CCC1)[C@@H](CO)N2`, 0.865 ± 0.097; under `COc1ccc(-c2ccc3c(c2)[C@@H]2[C@@H](CCN2C(=O)c2cccc(F)c2)[C@H](CO)N3)cc1`, 0.848 ± 0.042.
Same read-out and setting: the same measure for `C[C@H]1CN([C@@H](C)CO)C(=O)c2cc(N(C)C)ccc2O[C@@H]1CN(C)CC1CCCCC1`: 1.01 ± 0.12; for `N#C[C@@H]1N[C@H](CO)[C@H]1c1ccc(-c2cccc(F)c2)cc1`: 1.18 ± 0.088.
Molecule `CN(C)C(=O)c1cccc(-c2ccc3c(c2)[C@H]2[C@H](CCN2C(=O)c2cnccn2)[C@H](CO)N3)c1` came in with a viability index under setting [1] of 1.1 ± 0.035.
Still for that read-out and setting: the same measure for `OC[C@@H]1[C@H](c2ccc(C3=CCCC3)cc2)[C@H]2CN(Cc3ccncc3)CCCCN12`: 1.05 ± 0.068; for `C[C@@H]1CN([C@@H](C)CO)C(=O)c2c(c3ccccc3n2C)-c2ccccc2CO[C@H]1CN(C)C(=O)[C@H]1CCCN1C`: 1.08 ± 0.011.
On the same count and under the same terms, the same measure for `COc1ccc2c3c([C@H](CO)N(Cc4nccs4)C[C@]33CCN(CC3)C(=O)CN(C)C)n(C)c2c1`: 0.955 ± 0.12.
The same measure, in the same setting: the same measure for `COc1ccc2c3c([C@@H](CO)N(Cc4cc(OC)cc(OC)c4)C[C@]33CN(C3)C(=O)CN3CCOCC3)n(C)c2c1`: 0.879 ± 0.02; for `CO[C@H]1CN(C)C(=O)c2cc(NC(=O)c3ccc(F)cc3)ccc2OC[C@@H](C)N(C(=O)CC2CC2)C[C@H]1C`: 1.099 ± 0.004; for `C[C@@H]1CN([C@@H](C)CO)C(=O)c2cc(NC(=O)C3CC3)ccc2O[C@H]1CN(C)S(=O)(=O)c1ccccc1`: 0.9821 ± 0.0066.
In the case of `C[C@@H]1CN([C@@H](C)CO)C(=O)c2cccc(NC(=O)Nc3ccccc3)c2O[C@@H]1CN(C)C(=O)Nc1ccccc1`, the viability index under setting [2] worked out at 0.703 ± 0.052.
`C/C=C/c1ccc2n(c1=O)C[C@H]1[C@H](CO)[C@@H](C(=O)Nc3nccs3)N(Cc3cc(F)ccc3F)[C@@H]21.C/C=C\c1ccc2n(c1=O)C[C@H]1[C@H](CO)[C@@H](C(=O)Nc3nccs3)N(Cc3cc(F)ccc3F)[C@@H]21` had a viability index under setting [1] of 1.07 ± 0.056.
Same read-out and setting: the same measure for `COc1ccc(S(=O)(=O)Nc2cccc3c2O[C@@H](CN(C)CC2CCCCC2)[C@H](C)CN([C@H](C)CO)C3=O)cc1`: 0.958 ± 0.094; for `O=C(c1ccc2c(c1)OCO2)N1C[C@@H]2N[C@H](C1)[C@H]2c1ccc(/C=C/c2ccccc2)cc1`: 1.05 ± 0.017.
On the same count and under the same terms, under `COc1ccc2c3c([C@@H](CO)N(C[C@]33CCN(CC4CCCC4)CC3)C(=O)C3CCC3)n(C)c2c1` stands 1.1 ± 0.042; under `CC(C)NC(=O)Nc1ccc2c(c1)C(=O)N(C)[C@H]1CC[C@H](CC(=O)NCc3ccc(F)cc3)O[C@H]1CO2`, 0.919 ± 0.034; under `COc1ccc(NC(=O)N(C)C[C@@H]2Oc3c(NC(=O)CCCCCC(=O)Nc4ccccc4N)cccc3C(=O)N([C@@H](C)CO)C[C@@H]2C)cc1`, 0.943 ± 0.058.
The same measure, in the same setting: under `CO[C@H]1CN(C)C(=O)c2ccc(NS(C)(=O)=O)cc2OC[C@H](C)N(CC2CC2)C[C@@H]1C` stands 1.03 ± 0.087; under `COc1cccc(C#Cc2ccc([C@H]3[C@H](CO)N4C(=O)CN(C(=O)Cc5cccnc5)C[C@@H]34)cc2)c1`, 0.945 ± 0.048.
On to `CCS(=O)(=O)N1CC[C@@]2(CC1)CN([C@@H](CO)c1c2c2ccc(OC)cc2n1C)C(=O)c1cccc(F)c1`, for which the viability index under setting [1] is 1.02 ± 0.079.
On the same count and under the same terms, the same measure for `C[C@@H]1CCCCO[C@@H](CN(C)C(=O)C2CCCCC2)[C@@H](C)CN([C@@H](C)CO)C(=O)c2cc(NS(=O)(=O)c3ccccc3)ccc2O1`: 1.08 ± 0.023; for `COc1ccc2c3c([C@@H](CO)N(Cc4nccs4)C[C@]33CCN(CC4CCCC4)CC3)n(C)c2c1`: 0.848 ± 0.029; for `C[C@@H]1CN([C@@H](C)CO)S(=O)(=O)c2ccc(C#Cc3cccc(F)c3)cc2O[C@H]1CN(C)S(=O)(=O)c1cn(C)cn1`: 0.9366 ± 0.0027.
Same read-out and setting: under `Cc1noc(C)c1NC(=O)N1C[C@@H](O)COC[C@H]2O[C@@H](CC(=O)N[C@@H]3CCN(Cc4ccccc4)C3)CC[C@@H]21` stands 0.994 ± 0.052.
Molecule `CCc1nc(N2[C@@H](C#N)[C@@H](c3ccccc3-c3ccccc3C)[C@@H]2CO)sc1C` showed a viability index under setting [1] of 1.08 ± 0.12.
Still for that read-out and setting: the same measure for `CC(C)[C@H]1C(=O)N[C@H](c2cccc(Cl)c2)C/C=C/C[C@H](C)Oc2ccccc2C(=O)N1C.CC(C)[C@H]1C(=O)N[C@H](c2cccc(Cl)c2)C/C=C\C[C@H](C)Oc2ccccc2C(=O)N1C`: 0.9865 ± 0.0032; for `Cc1ccc(S(=O)(=O)Nc2ccc3c(c2)C(=O)N([C@@H](C)CO)C[C@@H](C)[C@@H](CN(C)Cc2ccc(C(F)(F)F)cc2)O3)cc1`: 1.04 ± 0.07.
Still for that read-out and setting: the same measure for `N#Cc1ccc(-c2ccc([C@@H]3[C@@H]4CN(C(=O)Nc5ccc6c(c5)OCO6)C[C@H]3N4)cc2)cc1`: 0.56 ± 0.15.
The same measure, in the same setting: the same measure for `CN1CCN(C(=O)c2cc3c(c(-c4cccc(C5=CCCC5)c4)n2)[C@@H](CCO)N([S@](=O)C(C)(C)C)C3)CC1`: 0.991 ± 0.024.
With `CN1CCN(C(=O)C[C@H]2CC[C@@H]3[C@H](COC[C@H](O)CN3Cc3cccc(-c4ccncc4)c3)O2)CC1`, the viability index under setting [1] turned out to be 1.08 ± 0.028.
Still for that read-out and setting: under `COc1ccc2c3c([C@@H](CO)N(Cc4ccccc4Cl)C[C@]33CCN(CC3)C(=O)CC3CC3)n(C)c2c1` stands 0.939 ± 0.025.
`COc1ccc(-c2ccc([C@@H]3[C@@H]4CN(S(=O)(=O)c5ccccc5C)C[C@H]3N4)cc2)cc1` registered a viability index under setting [1] of 0.713 ± 0.11.
Same read-out and setting: under `COc1ccc(NC(=O)N(C)C[C@H]2Oc3c(NC(=O)CCCCCC(=O)Nc4ccccc4N)cccc3C(=O)N([C@@H](C)CO)C[C@@H]2C)cc1` stands 0.991 ± 0.081; under `COc1cccc(S(=O)(=O)N(C)C[C@H]2OCc3ccccc3-c3c(n(C)c4ccccc34)C(=O)N([C@H](C)CO)C[C@@H]2C)c1`, 0.975 ± 0.027.
As to `CO[C@@H](CN(C)Cc1nccs1)[C@@H](C)CN([C@@H](C)CO)S(=O)(=O)c1ccc(F)cc1`, the viability index under setting [1] was determined as 1.04 ± 0.0028.
With `N#C[C@H]1[C@@H](c2ccc(C#Cc3cccc(F)c3)cc2)[C@@H](CO)N1C(=O)C1CCOCC1`, the viability index under setting [1] stood at 1.05 ± 0.058.
With `CCCC#Cc1cnc2c(c1)C(=O)N([C@H](C)CO)C[C@H](C)[C@H](CN(C)C(=O)Nc1cc(F)ccc1F)O2`, the viability index under setting [1] came to 1.02 ± 0.081.
The same measure, in the same setting: the same measure for `COCc1cn(CC[C@H]2CC[C@@H](NC(=O)Nc3c(C)noc3C)[C@H](CO)O2)nn1`: 1.03 ± 0.051.
Take `CC(C)(C)[S@@](=O)N1Cc2cc(C(=O)NCCc3ccncc3)nc(-c3cccc(-c4ccccc4)c3)c2[C@H]1CCO`: the viability index under setting [2] worked out at 0.763 ± 0.047.
In turn, `CC(C)(C)[S@](=O)N1Cc2cc(C(=O)NCCc3ccncc3)nc(-c3cccc(-c4cccc(C#N)c4)c3)c2[C@@H]1CCO` registered a viability index under setting [1] of 1.08 ± 0.081.
As for `N#Cc1ccc(-c2ccc([C@@H]3[C@@H]4CN(C(=O)c5cccnc5)C[C@H]3N4)cc2)cc1`, under setting [1], the viability index was 0.81 ± 0.2.
Same read-out and setting: under `CO[C@H]1CN(C)C(=O)c2cc(NC(=O)Nc3cccc(Cl)c3)ccc2OC[C@H](C)N(C(=O)Nc2c(C)noc2C)C[C@H]1C` stands 0.7814 ± 0.0047; under `C/C=C/c1ccc([C@H]2[C@@H](CO)N(c3nc(CC)cs3)[C@H]2C#N)cc1`, 1.09 ± 0.035.
As for `COc1cccc(C#Cc2ccc([C@@H]3[C@@H](C#N)N(C(=O)C4CCCCC4)[C@H]3CO)cc2)c1`, the viability index under setting [2] stood at 0.7 ± 0.1.
In the case of `COc1ccc2c3c([C@@H](CO)NC[C@]33CN(Cc4ccc(cc4)-c4ccccn4)C3)n(C)c2c1`, the viability index under setting [1] worked out at 0.997 ± 0.019.
